Compounds with a hit are over-represented: about 4.8% of the library has one in this group of screens.
ssDAF-12 act: S. stercoralis DAF-12 nuclear receptor activators, primary screen, cell-based, luminescence, HEK293, GRIP1 co-expression, lit1-tk-luc. 370,000 tested, 1% active. Nuclear hormone receptor DAF-12 (Strongyloides stercoralis). activation, % at 6.8 µM. HEK293 ssDAF-12/GRIP1 lit1-tk-luc reporter; % of 3 µM dafachronic acid response;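 active = activation above the mean over all tested compounds plus 3 SD, cut at about 0.9% in these data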;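 note: 0% = DMSO-only wells and 100% = 3 µM delta7-dafachronic acid wells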
hcDAF12 agonist: H. contortus DAF-12 nuclear receptor activators, primary screen, cell-based, luminescence, HEK293, lit1-tk-luc reporter | AID 652067, 2013 | 370,000 tested, 1.4% active | activation, % at 6.8 µM | HEK293 hcDAF-12 lit1-tk-luc reporter; 0% DMSO, 100% Δ7-dafachronic acid;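 active = activation above the mean of all tested compounds plus 3 SD, cut at about 5.5% in these data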;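 note: 100% = response to 3 µM Δ7-dafachronic acid high control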
SMARCA2 activ: SMARCA2 (BRM) function activators, primary screen, cell-based, luminescence, high throughput; MG213 cells, MMTV-luciferase reporter, dexamethasone, overnight; activation, % at 9.1 µM; 370,000 tested, 1% active; in the data active = activation above about 7.8%;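 note: 0% = vehicle wells and 100% = reference activator wells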
DAX1 inh-1: DAX1 (NR0B1) inhibitors on StAR promoter, primary screen, cell-based, luminescence, SF-1 (NR5A1), full-length DAX-1 | AID 652010, 2013 | HEK293T StAR-luciferase reporter, SF-1/DAX-1 repression relief | inhibition, % at 6.8 µM | 370,000 tested, 1.1% active;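 active = inhibition above the mean over all tested compounds plus 3 SD, cut at about 3.6% in these data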;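 note: 0% = DAX-1 cells with DMSO and 100% = cells lacking DAX-1 with DMSO; higher inhibition means more luminescence from relief of DAX-1 repression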
hgDAF-12 ag: H. glycines DAF-12 receptor agonists, primary screen, cell-based, luminescence, HEK293, GAL4 fusion, UAS-luciferase; Nuclear hormone receptor DAF-12 (Heterodera glycines), GAL4 fusion; HEK293 GAL4-hgDAF12 UAS-luciferase reporter, agonist luminescence; normalized to butyrate control; activation, % at 6.8 µM; 370,000 tested, 1.8% active; AID 687014, 2013;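 active = activation above a cutoff set at the mean of all screened compounds plus 3 SD, cut at about 10% in these data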;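 note: 0% = DMSO wells and 100% = sodium butyrate wells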
DAX1 inh-2: DAX1 (NR0B1) inhibitors, primary screen, cell-based, HEK293, Gal4-DAX1, luciferase luminescence | Nuclear receptor subfamily 0 group B member 1 (Homo sapiens), P51843 | HEK293 Gal4-DAX1 luciferase reporter | inhibition, % at 6.75 µM | 340,000 tested, 0.99% active;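 active = inhibition above the mean over all tested compounds plus 3 SD, cut at about 4.2% in these data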;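 note: 0% = DAX1-transfected cells with DMSO and 100% = empty-vector control cells with DMSO; inhibition shows as a rise in luminescence from relieved DAX1 repression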
hgDAF12 conf: H. glycines DAF-12 receptor agonists, confirmation, cell-based, luminescence, HEK293, GAL4-LBD fusion; HEK293 GAL4-hgDAF12 luciferase reporter, agonist mode; percent of butyrate response; shares compounds with hgDAF-12 ag; 3,300 tested, 80% active; activation, % at 6.8 µM;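 active = mean activation over triplicate wells above the hit cutoff derived from the earlier primary screen, cut at about 11% in these data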;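 note: 0% = DMSO low control and 100% = 2 mM sodium butyrate high control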
LXRb DAF12 ctr: LXR agonists, Gal4 luciferase reporter, confirmation, counter-screen for hgDAF-12 agonist project, cell-based, luminescence, HEK293, H. glycines campaign | shares compounds with hgDAF-12 ag | activation, % at 6.8 µM | 3,300 tested, under 10 active | 24 h;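 active = mean activation of the triplicate above a set limit carried over from the primary screen, none filed active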
Target sequence (P55055 whole entry, looked up, the tested form may be a part): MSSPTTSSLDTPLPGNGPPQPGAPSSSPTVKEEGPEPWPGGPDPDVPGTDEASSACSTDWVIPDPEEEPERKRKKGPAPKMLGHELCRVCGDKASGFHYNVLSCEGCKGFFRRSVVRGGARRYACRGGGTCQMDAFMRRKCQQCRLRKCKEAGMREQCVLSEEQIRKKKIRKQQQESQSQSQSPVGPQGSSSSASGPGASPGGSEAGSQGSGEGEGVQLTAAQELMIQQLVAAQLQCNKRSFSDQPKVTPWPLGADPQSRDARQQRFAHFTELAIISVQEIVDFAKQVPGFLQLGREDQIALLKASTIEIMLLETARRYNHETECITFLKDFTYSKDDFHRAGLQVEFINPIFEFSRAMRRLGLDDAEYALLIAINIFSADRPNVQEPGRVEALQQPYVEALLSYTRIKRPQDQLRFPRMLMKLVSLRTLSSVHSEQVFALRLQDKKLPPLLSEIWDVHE
* = called active by the depositor; . = no result given.

SMILES	ssDAF-12 act	hcDAF12 agonist	SMARCA2 activ	DAX1 inh-1	hgDAF-12 ag	DAX1 inh-2	hgDAF12 conf	LXRb DAF12 ctr
O=C(OCc1ccccn1)c1ccc(COc2ccc3ccccc3c2)o1	0	4	2	3	14*	2	11*	0
C[C@]12CC[C@@H]3c4cc(O)c(O)cc4CC[C@H]3[C@@H]1CC[C@@H]2O	-1	-3	-3	-3	-1	0	.	.
COc1ccc2c(c1)[C@@]1(NCCc3c1[nH]c1ccc(OC)cc31)C(=O)N2C	0	2	-3	2	-2	.	.	.
COc1ccc(-n2c(=O)cc(N3CCc4ccccc43)[nH]c2=O)cc1	-1	2	-3	0	0	0	.	.
O=C(COC(=O)c1cc2ccccc2oc1=O)Nc1ccc(F)cc1F	0	5	7	2	17*	0	16*	1
O=C(NCCc1ccccc1)c1ccc(NC(=O)C2CC2)cc1	0	1	1	3	14*	1	7	0
OCC1OC(C(N=Nc2ccccc2)=NNc2ccccc2)C(O)C1O (stereo unspecified)	-1	3	-2	1	3	.	.	.
O=C(N/N=C/C(Cl)=C/c1ccccc1)c1ccccn1	0	4	7	3	15*	3	12*	1
CCC(=O)NCCc1nc2cc(NC(=O)c3ccc(Cl)cc3)ccc2n1C	-1	3	2	1	10	0	.	.
O=C1[C@@H](CCc2ccccc2)[C@@H]2c3ccccc3C=NN2[C@@H]2c3ccccc3C=NN12	-1	2	-2	0	3	.	.	.
CN(C)CCn1c2c(c(SCC(=O)N3CCc4ccccc43)nc1=O)CCCC2	1	1	0	-1	-1	-1	.	.
CCCSc1nn2c(=O)c3ccccc3nc2s1	-1	4	4	3	15*	0	16*	1
Nc1ccc(-c2nc3ccccc3s2)cn1	1	5	6	2	14*	2	20*	1
Cc1cc(C(=O)CSc2nncn2C)c(C)n1-c1ccccc1	0	4	8	3	16*	0	16*	1
COC[C@H]1CCCN1c1ccc2c(c1)OCCCN(C1CC1)S2(=O)=O	-1	-2	0	1	0	.	.	.
COc1ccc2nc3oc(C(=O)N4CCC(C(N)=O)CC4)cc3cc2c1	-1	-2	7	0	1	1	.	.
Fc1ccc2nc(Nc3nc4cc5c(cc4s3)OCCO5)sc2c1	1.5*	2	6	4.2*	15*	1	5	1
CCOC(=O)C1=CCN(S(=O)(=O)c2ccc(Br)cc2)C1c1cccc(Cl)c1 (stereo unspecified)	-1	-1	1	-1	-1	.	.	.
O=C(Nc1ccc(Cl)cc1)OCc1cn(-c2ccc(Cl)cc2)nn1	-1	1	4	0	0	1	.	.
Cc1c(NC(=O)c2ccc(C(C)(C)C)cc2)cccc1[N+](=O)[O-]	-1	0	2	1	14*	2	7	0
CN1CCCCC(NC(=O)c2ccc(F)c(F)c2)C1=O (stereo unspecified)	-1	0	1	-1	0	.	.	.
O=C(O)COn1c(-c2ccccc2)nc2ccc([N+](=O)[O-])cc21	1	4	7.8*	3	14*	2	13*	1
COc1ccc(-c2cc(-c3nnc(SCC(=O)Nc4ccc(OCc5ccccc5)cc4)n3N)[nH]n2)cc1	-1	1	-2	-3	2	.	.	.
CC(C)(C)c1ccc(C(=O)Nc2cccc([N+](=O)[O-])c2)cc1	0	3	6	3	14*	2	14*	0
Cc1cccc(CN2[C@@H](C)[C@H](c3ccccc3)Oc3cc(Br)ccc3S2(=O)=O)c1	-1	-1	2	-1	3	.	.	.
SMILES	ssDAF-12 act	hcDAF12 agonist	SMARCA2 activ	DAX1 inh-1	hgDAF-12 ag	DAX1 inh-2	hgDAF12 conf	LXRb DAF12 ctr
COc1ccc(C(=O)CSc2cc(C)[nH]c(=O)n2)cc1	1	5	8	3.7*	14*	1	11*	0
Cc1ccc(C(=O)Nc2ccc([N+](=O)[O-])cn2)o1	-1	-1	3	1	14*	0	7	0
c1ccc(OCc2cc(-c3ccccc3)no2)cc1	-1	5	3	1	14*	2	12*	0
COc1ccc(C(=O)c2[nH]c(N)c(C(=O)c3c[nH]c4ccccc34)c2-c2ccc(F)c(OC)c2)cc1	0	2	-2	0	-1	.	.	.
C=CCCC(=O)N[C@H]1CC[C@@]23CCCN2C(=O)CCC[C@H]3[C@H]1CCC	-2	-1	.	.	-2	.	.	.
O=C(Nc1ccc(Br)cn1)c1ccc(Br)s1	1	6.2*	3	1	20*	1	20*	1
COc1cc(/C=C2\SC(=S)N(CC(=O)O)C2=O)ccc1OC(=O)c1ccco1	-1	-2	0	0	-1	0	.	.
Nc1cc2c(cc1Cl)-c1ccccc1C2=NO	-1	1	1	0	16*	3	7	0
CCCCSc1nc2c(cnn2-c2ccccc2)c(=O)n1N	-1	3	1	3	19*	1	14*	1
CNc1cncc(-c2ccc(F)c(F)c2)n1	-2	-2	-3	1	5	.	.	.
COc1c(O)ccc(/C=N/NC(=O)c2ccc3c(c2)OCCO3)c1[N+](=O)[O-]	0	2	5	2	15*	3	9	0
CCOC(=O)C(C)On1c(-c2ccc(Cl)cc2)nc2ccc([N+](=O)[O-])cc21 (stereo unspecified)	0	2	2	2	14*	2	20*	1

Screening data: PubChem BioAssay, The Scripps Research Institute Molecular Screening Center
